Common to all, as to format: functional
Assay [1] concerns the target Solute carrier family 2, facilitated glucose transporter member 1 (Homo sapiens) (UniProt P11166). The assay is described as follows: ST_JUDE_LEISH: Cytotoxicity at 2uM final concentration against transgenic Leishmania Mexicana promastigotes LmGLUT1 that are glucose transport deficient and complemented with the human glucose transporter GLUT1. Activity is measured by DNA content using SYBR green in vitro.

For assay [2], the target named is Hexose transporter 1 (Plasmodium falciparum) (UniProt O97467). The assay is described as follows: ST_JUDE_LEISH: Cytotoxicity at 2uM final concentration against transgenic Leishmania Mexicana promastigotes LmPfHT that are glucose transport deficient and complemented with the Plasmodium falciparum hexose transporter. Activity is measured by DNA content using SYBR green in vitro.

In assay [3] the target is Glucose transporter (Leishmania mexicana) (UniProt O61059). Put plainly: ST_JUDE_LEISH: Cytotoxicity at 2uM final concentration against transgenic Leishmania Mexicana promastigotes LmGT2 that are glucose transport deficient and complemented with the L. Mexicana glucose transporter 2. Activity is measured by DNA content using SYBR green in vitro.

Molecules are shown by their SMILES.

Chain of Solute carrier family 2, facilitated glucose transporter member 1 (Homo sapiens) (P11166 whole entry): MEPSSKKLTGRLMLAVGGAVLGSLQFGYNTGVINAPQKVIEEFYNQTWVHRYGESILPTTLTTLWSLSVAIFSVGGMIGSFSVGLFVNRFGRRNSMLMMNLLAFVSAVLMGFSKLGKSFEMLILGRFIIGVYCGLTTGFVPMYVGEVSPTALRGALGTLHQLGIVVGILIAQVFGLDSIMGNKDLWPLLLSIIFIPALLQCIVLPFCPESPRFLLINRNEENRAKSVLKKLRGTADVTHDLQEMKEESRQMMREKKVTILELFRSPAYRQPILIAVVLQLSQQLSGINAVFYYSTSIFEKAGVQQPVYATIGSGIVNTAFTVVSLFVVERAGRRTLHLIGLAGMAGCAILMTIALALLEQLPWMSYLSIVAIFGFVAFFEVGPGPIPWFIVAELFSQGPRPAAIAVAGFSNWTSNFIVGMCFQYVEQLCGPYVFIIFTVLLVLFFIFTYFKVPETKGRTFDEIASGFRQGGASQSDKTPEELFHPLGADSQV

Broadly, the inhibition is the relative decrease from the control value, in per cent. Turning to `c1csc(-c2nc(N3CCCCC3)ncc2-c2ccsc2)n1`, the inhibition in assay [1] is 4.57%; in assay [2] it was 4.73%; in assay [3] it was 2.33%.
For `Cc1cc(OCCCN2CCCCC2C)ccc1NC(=O)COc1ccc(Cl)cc1C(=O)c1cc(Cl)cc(C#N)c1` (stereo unspecified), the inhibition in assay [1] stood at 74.2%; in assay [2] it was 78.3%; in assay [3] it was 58%.
As to `CCCN1CCN(c2ccc(NS(=O)(=O)c3ccc(C(=O)Nc4ccc(Cl)cc4)cc3)cc2)CC1`, the inhibition in assay [1] was 0.49%; in assay [2] it was 0.84%; in assay [3], -2.28%.
With `O=C(NC1CCN(CC2(c3ccccc3F)CCCC2)CC1)c1cc[nH]n1`, the inhibition was 4.33% in assay [1], 1.54% in assay [2] and 1.89% in assay [3].
For `Cn1c(CN2CCC(N3CCc4cc(NC(=O)c5ccco5)ccc43)C2)cc2ccccc21` (stereo unspecified), the figures for the inhibition in assay [1], in assay [2] and in assay [3] were 5.51%, 4.84% and 5.36%, respectively.
Consider `CCN1CCC(N(Cc2ccc(-c3ccc(C(F)(F)F)cc3)o2)C(=O)Cn2c(CCc3cccc(F)c3F)nc(=O)c3ccccc32)CC1`, for which the inhibition came to 11.3% in assay [1], 10.6% in assay [2] and 11.7% in assay [3].
For `CCCc1ccc(Cc2cnc3nc(N)nc(N)c3c2C)cc1`, in that order: 39.1%, 53.8% and 40%.
As for `OCC1CCN(Cc2ccc(-c3cccc(-c4nc5cc(C(F)(F)F)ccc5[nH]4)c3)cc2)CC1`, the inhibition in assay [1] is -1%; in assay [2] it was 1.12%; in assay [3] it was 7.35%.
For `CCCc1c(C(=O)Nc2ccc3c(c2)CCN(C2CCC2)CC3)cnn1-c1ccc(Cl)cc1`, in that order: 5.65%, 4.4% and 2.6%.
Take `COc1cc(C=CC(=O)N2CCN(Cc3cccc(C)c3)CC2)ccc1OCc1c(C)noc1C`: the values for the inhibition in assay [1], in assay [2] and in assay [3] were 8.31%, 6.88% and 6.13%, respectively.
Take `Cc1cc(Nc2ccncc2)n2nc(C)c(-c3ccc(Cl)cc3)c2n1`: the values for the inhibition in assay [1], in assay [2] and in assay [3] were 11.6%, 9.35% and 8.71%, respectively.
For the compound `COc1ccc2nccc([C@@H](O)CN3CCC(NCc4cn5cc(F)ccc5n4)CC3)c2c1`, the inhibition was 2.06% in assay [1], 2.19% in assay [2] and -0.13% in assay [3].

For the origin of these results see ChEMBL document CHEMBL3433997, “St. Jude Leishmania screening dataset” (2016).
